# Several values for one entry are separate records, joined by “and”; a condition that tells them apart may be missing. Equal values may be shown once. ± gives the standard deviation of the averaged measurements. In all, about 2,900 compounds were measured (“IRF Lucia reporter activity, fold change vs agonist alone”: median about 0.9, highest 2% from about 2.8 on). What follows is part of a selection rich in the highest values, with near analogues and random picks from the rest.
# Assays:
# [1] = tested on: RAW-Dual; assay: IRF Lucia reporter activity, fold change vs agonist alone; cytotoxicity flag (confluency mask): not cytotoxic; higher = enhanced IRF activity
# How it was run: (§1)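 RAW-Dual macrophages were seeded in DMEM at 50,000 cells/well in 384-well plates, given 50 nL of library stock by pin tool, and given a PRR agonist 1 h later. Plates were held at 37 °C, 5% CO2 for 20 hours, after which supernatant was read for IRF by QuantiLuc luminescence and for NF-κB by QuantiBlue absorbance at 620 nm. Reporter activity is expressed as fold change over wells that received agonist alone. A well was called cytotoxic when IncuCyte confluency fell below 70% of agonist controls in both mask sets.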
# [2] = tested on: RAW-Dual; assay: IRF Lucia reporter activity, fold change vs agonist alone; higher = enhanced IRF activity; conditions: agonist: MPLA (TLR4) […]
# How it was run: as §1
# [3] = tested on: RAW-Dual; assay: IRF Lucia reporter activity, fold change vs agonist alone; cytotoxicity flag (confluency mask): cytotoxic (confluency <70% of control); higher = enhanced IRF activity
# How it was run: as §1
# [4] = agonist: 3'3'-cGAMP (STING) 10 ug/mL
# [5] = library stock concentration (final ~1000-fold dilution): 10 mM, cytotoxicity flag (confluency mask): not cytotoxic
# [6] = library stock concentration (final ~1000-fold dilution): 10 mM, cytotoxicity flag (confluency mask): cytotoxic (confluency <70% of control)
compound,measurement,setting,value
COc1ccc(C2OCC3C(c4ccc(OC)c(OC)c4)OCC23)cc1OC (configuration not stated) (library stock concentration (final ~1000-fold dilution): 10 mM),IRF Lucia reporter activity,[1]; [4],1.35
same,IRF Lucia reporter activity,[1]; agonist: LPS (TLR4) 0.1 ug/mL,0.899
O=C(C=Cc1ccc(O)cc1)c1ccc(O)cc1O (library stock concentration (final ~1000-fold dilution): 10 mM),IRF Lucia reporter activity,[1]; [4],0.252
same,IRF Lucia reporter activity,[1]; agonist: LPS (TLR4) 0.1 ug/mL,0.535
COC(=O)C1=C(C)NC(C)=C(C(=O)OC(C)(C)CN(C)CCC(c2ccccc2)c2ccccc2)C1c1cccc([N+](=O)[O-])c1 (configuration not stated),IRF Lucia reporter activity,[2]; [5],2.39
COC(=O)C1=C(C)NC(C)=C(C(=O)OCCN(C)Cc2ccccc2)C1c1cccc([N+](=O)[O-])c1.Cl (configuration not stated),IRF Lucia reporter activity,[2]; [5],1.12
COC(=O)C1=C(C)NC(C)=C(C(=O)OC(C)(C)CN(C)CCC(c2ccccc2)c2ccccc2)C1c1cccc([N+](=O)[O-])c1.Cl (configuration not stated),IRF Lucia reporter activity,[2]; [5],2.1
COC(=O)C1=C(C)NC(C)=C(C(=O)OC(C)(C)CN(C)CCC(c2ccccc2)c2ccccc2)C1c1cccc([N+](=O)[O-])c1 (configuration not stated) (library stock concentration (final ~1000-fold dilution): 10 mM),IRF Lucia reporter activity,[1]; [4],0.134
same,IRF Lucia reporter activity,[1]; agonist: LPS (TLR4) 0.1 ug/mL,1.96
COC(=O)C1=C(C)NC(C)=C(C(=O)OC(C)(C)CN(C)CCC(c2ccccc2)c2ccccc2)C1c1cccc([N+](=O)[O-])c1.Cl (configuration not stated) (library stock concentration (final ~1000-fold dilution): 10 mM),IRF Lucia reporter activity,[1]; [4],0.139
same,IRF Lucia reporter activity,[1]; agonist: LPS (TLR4) 0.1 ug/mL,3.23
COC(=O)C1=C(C)NC(C)=C(C(=O)OCCN(C)Cc2ccccc2)C1c1cccc([N+](=O)[O-])c1.Cl (configuration not stated) (library stock concentration (final ~1000-fold dilution): 10 mM),IRF Lucia reporter activity,[1]; [4],0.3
same,IRF Lucia reporter activity,[1]; agonist: LPS (TLR4) 0.1 ug/mL,1.4
COC(=O)c1ccc(O)c(NC(=O)COc2ccc(C34CC5CC(CC(C5)C3)C4)cc2)c1 (library stock concentration (final ~1000-fold dilution): 10 mM),IRF Lucia reporter activity,[1]; [4],0.925
same,IRF Lucia reporter activity,[1]; agonist: LPS (TLR4) 0.1 ug/mL,1.14
CC(C)Cc1ccc([C@@H](C)C(=O)O)cc1 (library stock concentration (final ~1000-fold dilution): 10 mM),IRF Lucia reporter activity,[1]; [4],0.953
same,IRF Lucia reporter activity,[1]; agonist: LPS (TLR4) 0.1 ug/mL,1.08
CCC(C)C(=O)OC1CC(C)C=C2C=CC(C)C(CCC3CC(O)CC(=O)O3)C21 (configuration not stated) (library stock concentration (final ~1000-fold dilution): 10 mM),IRF Lucia reporter activity,[1]; [4],0.497
same,IRF Lucia reporter activity,[1]; agonist: LPS (TLR4) 0.1 ug/mL,0.764
CCC(C)C(=O)OC1CC(C)C=C2C=CC(C)C(CCC3CC(O)CC(=O)O3)C21 (configuration not stated),IRF Lucia reporter activity,[2]; [5],0.744
Cc1cc(C)c(Nc2ccnc(Nc3ccc(C#N)cc3)n2)c(C)c1,IRF Lucia reporter activity,[2]; [6],1.7
Cc1cc(C#N)cc(C)c1Oc1nc(Nc2ccc(C#N)cc2)nc(N)c1Br (library stock concentration (final ~1000-fold dilution): 10 mM),IRF Lucia reporter activity,[1]; [4],1.09
same,IRF Lucia reporter activity,[1]; agonist: LPS (TLR4) 0.1 ug/mL,2.87
Cc1cc(C#N)cc(C)c1Oc1nc(Nc2ccc(C#N)cc2)nc(N)c1Br,IRF Lucia reporter activity,[2]; [5],2.4
Cc1cc(/C=C/C#N)cc(C)c1Nc1ccnc(Nc2ccc(C#N)cc2)n1,IRF Lucia reporter activity,[2]; [5],0.64
Cc1cc(/C=C/C#N)cc(C)c1Nc1ccnc(Nc2ccc(C#N)cc2)n1 (library stock concentration (final ~1000-fold dilution): 10 mM),IRF Lucia reporter activity,[1]; [4],0.03
same,IRF Lucia reporter activity,[1]; agonist: LPS (TLR4) 0.1 ug/mL,0.489
Cc1cc(C)c(Nc2ccnc(Nc3ccc(C#N)cc3)n2)c(C)c1 (library stock concentration (final ~1000-fold dilution): 10 mM),IRF Lucia reporter activity,[3]; [4],0.691
same,IRF Lucia reporter activity,[3]; agonist: LPS (TLR4) 0.1 ug/mL,0.81
CC1CNc2c(cccc2S(=O)(=O)NC(CCCNC(=N)N)C(=O)N2CCC(C)CC2C(=O)O)C1 (configuration not stated),IRF Lucia reporter activity,[2]; [5],0.948
CC1CNc2c(cccc2S(=O)(=O)NC(CCCNC(=N)N)C(=O)N2CCC(C)CC2C(=O)O)C1 (configuration not stated) (library stock concentration (final ~1000-fold dilution): 10 mM),IRF Lucia reporter activity,[1]; [4],1.01
same,IRF Lucia reporter activity,[1]; agonist: LPS (TLR4) 0.1 ug/mL,0.919
O=C(O)c1cc(I)ccc1NC(=O)C(Cc1ccccc1)NCc1ccccc1 (configuration not stated) (library stock concentration (final ~1000-fold dilution): 10 mM),IRF Lucia reporter activity,[1]; [4],1.17
same,IRF Lucia reporter activity,[1]; agonist: LPS (TLR4) 0.1 ug/mL,1.41
O=C(O)c1cc(I)ccc1NC(=O)C(Cc1ccccc1)NCc1ccccc1 (configuration not stated),IRF Lucia reporter activity,[2]; [5],1.05
Nc1nc2[nH]cc(CCc3ccc(C(=O)NC(CCC(=O)O)C(=O)O)cc3)c2c(=O)[nH]1 (configuration not stated) (library stock concentration (final ~1000-fold dilution): 10 mM water),IRF Lucia reporter activity,[1]; [4],1.15 and 0.82
same,IRF Lucia reporter activity,[1]; agonist: LPS (TLR4) 0.1 ug/mL,0.998 and 0.771
Nc1nc2[nH]cc(CCc3ccc(C(=O)NC(CCC(=O)O)C(=O)O)cc3)c2c(=O)[nH]1 (configuration not stated),IRF Lucia reporter activity,"[2]; library stock concentration (final ~1000-fold dilution): 10 mM water, cytotoxicity flag (confluency mask): not cytotoxic",1.12
CN1C(=O)C(Cc2c[nH]c3ccccc23)NC1=S (configuration not stated) (library stock concentration (final ~1000-fold dilution): 10 mM),IRF Lucia reporter activity,[1]; [4],0.553
same,IRF Lucia reporter activity,[1]; agonist: LPS (TLR4) 0.1 ug/mL,3.04
CN1C(=O)NC(Cc2c[nH]c3c(Cl)cccc23)C1=O (configuration not stated) (library stock concentration (final ~1000-fold dilution): 10 mM),IRF Lucia reporter activity,[1]; [4],0.896
same,IRF Lucia reporter activity,[1]; agonist: LPS (TLR4) 0.1 ug/mL,0.697
CC(C)CC1NC(=O)C(C(C)C)NC(=O)C2CCCN2C(=O)C(CC(=O)O)NC(=O)C(Cc2c[nH]c3ccccc23)NC1=O (configuration not stated) (library stock concentration (final ~1000-fold dilution): 10 mM),IRF Lucia reporter activity,[1]; [4],1.23
same,IRF Lucia reporter activity,[1]; agonist: LPS (TLR4) 0.1 ug/mL,1.01
CC(=O)OCC1OC([S-])C(OC(C)=O)C(OC(C)=O)C1OC(C)=O.CCP(CC)CC.[Au+] (configuration not stated) (library stock concentration (final ~1000-fold dilution): 10 mM),IRF Lucia reporter activity,[3]; [4],0.0169
same,IRF Lucia reporter activity,[3]; agonist: LPS (TLR4) 0.1 ug/mL,0.0188
CC(=O)OCC1OC([S-])C(OC(C)=O)C(OC(C)=O)C1OC(C)=O.CCP(CC)CC.[Au+] (configuration not stated),IRF Lucia reporter activity,[2]; [6],0.0231
CC(=O)OC1CC/C(C)=C/CC/C(C)=C/CC2(C(C)C)CCC1(C)O2 (configuration not stated) (library stock concentration (final ~1000-fold dilution): 10 mM),IRF Lucia reporter activity,[1]; [4],0.818 ± 0.25
same,IRF Lucia reporter activity,[1]; agonist: LPS (TLR4) 0.1 ug/mL,0.744 ± 0.15
O=C(/C=C/c1ccc(O)c(O)c1)O[C@@H]1C[C@@](O)(C(=O)O)C[C@@H](O)[C@@H]1O (library stock concentration (final ~1000-fold dilution): 10 mM),IRF Lucia reporter activity,[1]; [4],1.02
same,IRF Lucia reporter activity,[1]; agonist: LPS (TLR4) 0.1 ug/mL,1.23
CS(=O)(=O)O.Cc1c(O)cccc1C(=O)NC(CSc1ccccc1)C(O)CN1CC2CCCCC2CC1C(=O)NC(C)(C)C (configuration not stated) (library stock concentration (final ~1000-fold dilution): 10 mM),IRF Lucia reporter activity,[1]; [4],0.918
same,IRF Lucia reporter activity,[1]; agonist: LPS (TLR4) 0.1 ug/mL,3.62
CC(C)(C)NC(=O)C1CN(Cc2cccnc2)CCN1CC(O)CC(Cc1ccccc1)C(=O)NC1c2ccccc2CC1O.O=S(=O)(O)O (configuration not stated) (library stock concentration (final ~1000-fold dilution): 10 mM),IRF Lucia reporter activity,[1]; [4],1.1
same,IRF Lucia reporter activity,[1]; agonist: LPS (TLR4) 0.1 ug/mL,0.77
CS(=O)(=O)O.Cc1c(O)cccc1C(=O)NC(CSc1ccccc1)C(O)CN1CC2CCCCC2CC1C(=O)NC(C)(C)C (configuration not stated),IRF Lucia reporter activity,[2]; [5],2.24
CC(C)c1nc(CN(C)C(=O)NC(C(=O)NC(Cc2ccccc2)CC(O)C(Cc2ccccc2)NC(=O)OCc2cncs2)C(C)C)cs1 (configuration not stated),IRF Lucia reporter activity,[2]; [5],1.07
CC(C)c1nc(CN(C)C(=O)NC(C(=O)NC(Cc2ccccc2)CC(O)C(Cc2ccccc2)NC(=O)OCc2cncs2)C(C)C)cs1 (configuration not stated) (library stock concentration (final ~1000-fold dilution): 10 mM),IRF Lucia reporter activity,[1]; [4],0.757
same,IRF Lucia reporter activity,[1]; agonist: LPS (TLR4) 0.1 ug/mL,1.34
Cc1cc(C(=O)NC(C)(C)C)cc(C#Cc2ccc3c4c(oc3c2)C(C)(C)c2cc(NS(C)(=O)=O)ccc2C4=O)n1 (library stock concentration (final ~1000-fold dilution): 10 mM),IRF Lucia reporter activity,[1]; [4],0.196
same,IRF Lucia reporter activity,[1]; agonist: LPS (TLR4) 0.1 ug/mL,0.504
CCC1(O)CC2CN(CCc3c([nH]c4ccccc34)C(C(=O)OC)(c3cc4c(cc3OC)N(C)C3C(O)(C(=O)OC)C(OC(C)=O)C5(CC)C=CCN6CCC43C65)C2)C1.O=S(=O)(O)O (configuration not stated) (library stock concentration (final ~1000-fold dilution): 10 mM),IRF Lucia reporter activity,[3]; [4],0.226
same,IRF Lucia reporter activity,[3]; agonist: LPS (TLR4) 0.1 ug/mL,2.16
CCC1(O)CC2CN(CCc3c([nH]c4ccccc34)C(C(=O)OC)(c3cc4c(cc3OC)N(C=O)C3C(O)(C(=O)OC)C(OC(C)=O)C5(CC)C=CCN6CCC43C65)C2)C1.O=S(=O)(O)O (configuration not stated),IRF Lucia reporter activity,[2]; [5],1.06
CCC1=CC2CN(C1)Cc1c([nH]c3ccccc13)C(C(=O)OC)(c1cc3c(cc1OC)N(C)C1C(O)(C(=O)OC)C(OC(C)=O)C4(CC)C=CCN5CCC31C54)C2 (configuration not stated),IRF Lucia reporter activity,[2]; [6],2.68
CCC1=CC2CN(C1)Cc1c([nH]c3ccccc13)C(C(=O)OC)(c1cc3c(cc1OC)N(C)C1C(O)(C(=O)OC)C(OC(C)=O)C4(CC)C=CCN5CCC31C54)C2 (configuration not stated) (library stock concentration (final ~1000-fold dilution): 10 mM),IRF Lucia reporter activity,[3]; [4],0.371
same,IRF Lucia reporter activity,[3]; agonist: LPS (TLR4) 0.1 ug/mL,2.95
CCC1(O)CC2CN(CCc3c([nH]c4ccccc34)C(C(=O)OC)(c3cc4c(cc3OC)N(C)C3C(O)(C(=O)OC)C(OC(C)=O)C5(CC)C=CCN6CCC43C65)C2)C1.O=S(=O)(O)O (configuration not stated),IRF Lucia reporter activity,[2]; [6],2.07
CCC1(O)CC2CN(CCc3c([nH]c4ccccc34)C(C(=O)OC)(c3cc4c(cc3OC)N(C=O)C3C(O)(C(=O)OC)C(OC(C)=O)C5(CC)C=CCN6CCC43C65)C2)C1.O=S(=O)(O)O (configuration not stated) (library stock concentration (final ~1000-fold dilution): 10 mM),IRF Lucia reporter activity,[1]; [4],0.107
same,IRF Lucia reporter activity,[1]; agonist: LPS (TLR4) 0.1 ug/mL,2.02
CCCCS(=O)(=O)NC(Cc1ccc(OCCCCC2CCNCC2)cc1)C(=O)O.Cl.O (configuration not stated) (library stock concentration (final ~1000-fold dilution): 10 mM),IRF Lucia reporter activity,[1]; [4],0.894
same,IRF Lucia reporter activity,[1]; agonist: LPS (TLR4) 0.1 ug/mL,1.35

# — the supplement of paper PMC10037445
